Test results published in PubChem BioAssay (NCI).
The panel holds about 83,000 compounds, 20% with a hit somewhere; the sample as a whole holds those more often.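 Single-concentration screen, 48 h exposure, 96-well plates. Endpoint: percent growth. Below 10 = active.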 Unmarked numbers belong to inactive results. Activity calls are given as the source filed them.

How the values were obtained:
Test in all cases: NCI-60 one-dose screen, 48 h (100 = growth as untreated, 0 = no growth, -100 = all killed)
Settings in all cases: 10 µM unless noted
HCT-15 colon = tested on: HCT-15 colon
HT29 colon = tested on: HT29 colon
SNB-75 CNS = tested on: SNB-75 CNS
SNB-19 CNS = tested on: SNB-19 CNS
U251 CNS = tested on: U251 CNS
SK-MEL-5 melanoma = tested on: SK-MEL-5 melanoma
LOX IMVI melanoma = tested on: LOX IMVI melanoma
SK-MEL-28 melanoma = tested on: SK-MEL-28 melanoma
SK-MEL-2 melanoma = tested on: SK-MEL-2 melanoma
EKVX NSCLC = tested on: EKVX NSCLC
SN12C renal = tested on: SN12C renal
UO-31 renal = tested on: UO-31 renal
TK-10 renal = tested on: TK-10 renal
ACHN renal = tested on: ACHN renal
CAKI-1 renal = tested on: CAKI-1 renal
A498 renal = tested on: A498 renal
CCRF-CEM leukemia = tested on: CCRF-CEM leukemia
MOLT-4 leukemia = tested on: MOLT-4 leukemia
UACC-62 melanoma = tested on: UACC-62 melanoma
PC-3 prostate = tested on: PC-3 prostate

| SMILES | growth (HCT-15 colon) | growth (HT29 colon) | growth (SNB-75 CNS) | growth (SNB-19 CNS) | growth (U251 CNS) | growth (SK-MEL-5 melanoma) | growth (LOX IMVI melanoma) | growth (SK-MEL-28 melanoma) | growth (SK-MEL-2 melanoma) | growth (EKVX NSCLC) | growth (SN12C renal) | growth (UO-31 renal) | growth (TK-10 renal) | growth (ACHN renal) | growth (CAKI-1 renal) | growth (A498 renal) | growth (CCRF-CEM leukemia) | growth (MOLT-4 leukemia) | growth (UACC-62 melanoma) | growth (PC-3 prostate) |
| --- | --- | --- | --- | --- | --- | --- | --- | --- | --- | --- | --- | --- | --- | --- | --- | --- | --- | --- | --- | --- |
| Cc1ccc(-c2nn(Cc3cn(-c4cc(C)nc5ccccc45)nn3)c3ncnc(N)c23)cc1 | 57% | 49.8% | 15.5% | 53.2% | 71.8% | 40.7% | 52.4% | 68.7% | 76.2% | 57.3% | 31.1% | 17.6% | 31.8% | 31.9% | 20.8% | -2.48% (active) | 63.1% | 49.9% |  |  |
| COc1cc2nc(Cl)nc(Nc3cccc(C(=O)/C=C/c4ccc(Br)cc4)c3)c2cc1OC | 43.6% | 68.4% | 76.6% | 86.1% | 80% | 91.6% |  | 92.7% | 92.4% | 81.3% | 80.8% | 60.8% | 172% | 78.3% | 72.8% | 85.4% | 31.3% | 37.1% | 81.5% |  |
| C=C1C(=O)O[C@H]2[C@H]1CC/C(Cn1cc(-c3ccc(OC)cc3)nn1)=C\CC[C@@]1(C)O[C@@H]21 | -71.4% (active) | -82% (active) | 91.4% | 69.5% | 23% | 41.8% | -79.3% (active) |  | 61.9% | 85.4% | 0.315% (active) |  | -84.1% (active) | 6.78% (active) | -4.52% (active) | 31.7% | -32.6% (active) | -32.9% (active) |  |  |
| c1ccc(-c2nc(Nc3ccc(-c4nc5ccccc5[nH]4)cc3)nc(N3CCOCC3)n2)cc1 | -68.9% (active) | -59.9% (active) | -89.6% (active) | -18.6% (active) | -67.5% (active) | -95.4% (active) | -89% (active) | -82.9% (active) | -52.7% (active) | -66.9% (active) | -62.8% (active) | -60.6% (active) | -58.1% (active) | -58.9% (active) | -89.4% (active) | -83.4% (active) | -15.7% (active) | -37.8% (active) |  |  |
| Cn1cc(-c2csc(-c3cn(CCN)c4ccc(Br)cc34)n2)c2cccnc21 | 36.5% | 47.2% | 73.4% | 74.1% | 63.1% | 86.8% | 53.5% | 100% | 110% | 74.9% | 68.9% | 61.4% | 116% | 50.8% |  | 83.9% | 39.8% | 13.5% |  |  |
| COc1ccc(/C=C2\N=C(c3ccccc3)N(c3cc(OC)c(OC)cc3C(=O)N3N=C(C)CC3=O)C2=O)cc1 | 90% | 99.7% | 87.6% | 99.5% | 102% | 77.3% |  | 95.2% | 91.1% |  | 93.7% | 68.9% | 113% | 93.2% | 92.3% | 50.8% |  | 57.9% | 65.5% |  |
| N#Cc1c(-c2ccc(O)cc2)c2c(N)nn(-c3ccccc3)c2[nH]c1=O | 109% | 111% | 104% | 99.8% | 103% | 98% |  | 109% | 103% | 101% | 104% | 71.8% | 137% | 100% | 97.1% | 108% | 110% | 98.1% | 96% |  |
| CC/C=C\C[C@H]1CC=C2C(=O)C=C[C@@H]2CC=CCCCC(=O)O[C@@H](CCCCC)CC=C2C(=O)C=C[C@@H]2CC=CCCCC(=O)O[C@@H](CCCCC)CC=C2C(=O)C=C[C@@H]2CC=CCCCC(=O)O[C@@H](CCCCC)CC=C2C(=O)C=C[C@@H]2CC=CCCCC(=O)O1 | 47.1% [7.9 µM] | 2.5% [7.9 µM] (active) | 65.2% [7.9 µM] | 25.7% [7.9 µM] | -45.8% [7.9 µM] (active) | 17.9% [7.9 µM] | -75.8% [7.9 µM] (active) | 11.9% [7.9 µM] | -5.92% [7.9 µM] (active) | 63.7% [7.9 µM] | -10.5% [7.9 µM] (active) |  | 57.5% [7.9 µM] | 19.6% [7.9 µM] |  | 73.1% [7.9 µM] | 9.35% [7.9 µM] (active) | 4.01% [7.9 µM] (active) |  |  |
| CN1CCN(CC#CCn2c3c(c4ccccc42)C[C@]2(C)[C@H]4CC[C@@H]5[C@H]6[C@H]7OC(=O)[C@@]6(CCC7(C)C)CC[C@@]5(C)[C@]4(C)CC[C@H]2C3(C)C)CC1 | 38.1% | 30.4% | 113% | 87.6% | 25% | 93.3% |  | 106% | 118% | 99.2% | 52.8% | 67.2% | 161% | 91.3% | 52.4% | 71.6% | -0.753% (active) | 41.6% | 99.5% |  |
| O=C1c2cc3c(cc2-c2c1c1ccc(F)cc1c(=O)n2CCCN1CCOCC1)OCO3 | 72.5% | 42% | 53.9% | 39.1% | 14.2% |  | 8.74% (active) | 80.1% | 82.1% | 82.4% |  | 35.9% |  | 4.58% (active) | 17.2% | 59% |  | 3.65% (active) | 13.3% | 60% |
| CCN(CC)C(=O)CCCCCn1c2ccccc2c2c3c(c4c5ccccc5[nH]c4c21)C(=O)N(O)C3=O | 45.9% | -43.7% (active) | 74.4% | 47.2% | 10.5% | 25.9% | -59% (active) |  | 61.4% | 64.1% | 33.2% | -50.7% (active) |  | -64.8% (active) | -59% (active) | 69.1% | 21.3% | -0.333% (active) |  |  |
| C=C1C(=O)O[C@H]2[C@H]1CC/C(COC(=O)NCc1cc3ccccc3[nH]1)=C\CC[C@@]1(C)O[C@@H]21 | -4.13% (active) | -42.6% (active) | 62% | 58.8% | 54.6% | 9.31% (active) | -15.8% (active) | -26.9% (active) | 52.7% | 54.7% | -56.8% (active) | -100% (active) | -54.8% (active) | -75.9% (active) |  | 92.5% | 2.95% (active) | 1.8% (active) |  |  |
| NCCn1cc(-c2nc(-c3c[nH]c4ncccc34)cs2)c2ccccc21 | 88.6% | 98.2% | 61.9% | 89.4% | 91.5% | 77.2% | 89.9% | 107% | 103% | 53.6% |  | 51.3% | 148% | 82.9% |  |  | 88.5% | 96.4% |  |  |
| O=C1NC(c2ccc(Cl)c(Cl)c2)=C/C1=C\c1ccccc1 | 69% | 87.7% | 63.1% | 80% | 46.1% | 97.3% |  | 104% | 107% | 70.8% | 71.8% | 29.2% | 100% | 4.37% (active) | 49.3% | 105% | 45.8% | 53.9% | 86.7% |  |
| CC(=O)n1c(/C(C#N)=C/c2ccc(N(C)C)cc2)cc2ccccc21 | 23.9% | 9.7% (active) | -6.19% (active) | 35.8% | 36.4% | 29.7% |  | 60.8% | 47.9% | 36.8% | 42.9% | 52.6% | 91.3% | 47.5% | 37.7% | 2.85% (active) | 21.1% | 33.1% | 26.8% |  |
| CCSc1ncnc2c1ncn2C1OC(CO)C(O)C1O (centres undefined) | 30.9% | 19.1% | 57% | 34.1% | 54.5% | 32.6% |  | 83.1% | 63.4% | 51.8% | 34.4% |  | 37.6% | 32.6% | 32.2% | 60.9% | 23.4% | 21.4% | 50.7% |  |
| c1ccc2[nH]c(-c3ccc(Nc4nc(N5CCCCC5)nc(N5CCOCC5)n4)cc3)nc2c1 | -33.9% (active) | -28.2% (active) | -0.681% (active) | 10.4% | 8.02% (active) | -90.7% (active) | -77.1% (active) | -30.2% (active) | -20.6% (active) | 27.7% | 52.4% | -37.8% (active) | 58.8% | 22.9% | -46.9% (active) |  | 8.74% (active) | 13.7% |  |  |
